Experimental data from paper PMC5540273 (PLoS ONE, 2017).

What was measured:
Details in all cases: concentration: 1 μM, replicates: in singlicate; n = 1
[1] = test system: T1, RSK4(Kin.Dom.1-N-terminal)
T1 construct: gene RPS6KA6

[2] = test system: T2, RSK4(Kin.Dom.2-C-terminal)
T2 construct: gene RPS6KA6

S6K1 = test system: S6K1
SBK1 = test system: SBK1
SGK2 = test system: SGK2
SGK3 = test system: SGK3
SGK = test system: SGK
SIK2 = test system: SIK2
SIK = test system: SIK
SLK = test system: SLK
SNARK = test system: T3, SNARK
T3 construct: gene NUAK2

SNRK = test system: SNRK
SRC = test system: SRC
SRMS = test system: SRMS
SRPK1 = test system: SRPK1
SRPK2 = test system: SRPK2
SRPK3 = test system: SRPK3
STK16 = test system: STK16
STK33 = test system: STK33
STK35 = test system: STK35
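Also: KINOMEscan kinase panel screen.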

SMILES	%Inh [1]	%Inh [2]	%Inh (S6K1)	%Inh (SBK1)	%Inh (SGK2)	%Inh (SGK3)	%Inh (SGK)	%Inh (SIK2)	%Inh (SIK)	%Inh (SLK)	%Inh (SNARK)	%Inh (SNRK)	%Inh (SRC)	%Inh (SRMS)	%Inh (SRPK1)	%Inh (SRPK2)	%Inh (SRPK3)	%Inh (STK16)	%Inh (STK33)	%Inh (STK35)
Cl.Cl.NCC(NC(=O)c1cc(-c2cccnc2)c(-c2ccnc3[nH]ccc23)s1)c1ccccc1 (centres unmarked) [GSK1323434]	0%	31%	27%	42%	51%	70%	27%	0%	12%	32%	65%	0%	33%	0%	44%	14%	0%	26%	18%	0%
CCn1c(-c2nonc2N)nc2c(-c3ccccc3)ncc(OCCCN)c21.O=C(O)C(F)(F)F.O=C(O)C(F)(F)F [GSK260205]	67%	90.3%	44%	9%	0%	71%	1%	36%	11%	99.1%	0%	57%	0%	0%	22%	0%	0%	0%	0%	0%
CCNC(=O)/C=C/c1n[nH]c2cc(Sc3ccccc3C(=O)NC)ccc12	17%	24%	18%	0%	0%	46%	0%	55%	44%	23%	42%	5%	7%	7%	63%	0%	37%	10%	0%	48%
O=C(Nc1n[nH]c2nc(-c3cccc(O)c3)ccc12)C1CC1 [SB-711805]	52%	14%	0%	4%	14%	13%	28%	0%	0%	48%	0%	7%	0%	15%	45%	0%	32%	83%	0%	0%
Nc1ncc(-c2ccc3nccc(-c4ccncc4)c3c2)cc1S(=O)(=O)N1CCCCC1 [GSK1693850]	8%	50%	7%	14%	0%	17%	0%	0%	0%	69%	22%	0%	0%	0%	20%	0%	0%	21%	55%	0%
c1ccc(Oc2ccc(Nc3ccnc4cc(-c5ccc(CN6CCCCC6)o5)ccc34)cc2)nc1 [GW567143]	0%	1%	6%	25%	6%	0%	0%	70%	97.4%	36%	9%	0%	37%	94.2%	0%	0%	20%	0%	99.9%	59%
Cc1ccccc1CC(=O)N1CCc2cc(-c3cn(C)c4ncnc(N)c34)ccc21 [GSK2603346]	28%	10%	19%	23%	2%	0%	0%	0%	0%	48%	34%	0%	15%	0%	18%	0%	0%	2%	3%	2%
COc1ccc(C2=C(Nc3cccc(O)c3)C(=O)NC2=O)cc1 [SB-390766]	0%	20%	17%	8%	11%	9%	0%	0%	0%	27%	0%	0%	0%	0%	49%	0%	0%	34%	100%	0%
Cc1cc(-c2ccnc(Nc3cccc(C#N)c3)n2)cc(C)c1O [GSK1440913]	0%	0%	0%	28%	29%	6%	55%	15%	0%	21%	27%	0%	7%	0%	78%	54%	92.2%	90.4%	32%	25%
NCCC(NC(=O)c1cc(Br)c(-c2ccnc3[nH]ccc23)s1)c1ccccc1.O=C(O)C(F)(F)F.O=C(O)C(F)(F)F (centres unmarked) [GSK1307810]	53%	4%	48%	66%	67%	64%	78%	0%	0%	16%	90.2%	0%	0%	0%	81%	36%	83%	63%	90%	20%
COc1cc(Nc2nccc(N3CCC(NS(=O)(=O)c4ccc(NC(C)=O)cc4)CC3)n2)cc(OC)c1OC [GSK1379825]	0%	3%	0%	14%	15%	0%	9%	61%	0%	48%	0%	0%	35%	0%	67%	0%	8%	94.8%	0%	52%
CC(=O)Nc1cn2nc(Oc3cccc(NC(=O)c4cccc(C(F)(F)F)c4)c3)ccc2n1	0%	9%	0%	0%	1%	0%	0%	18%	32%	21%	0%	0%	99.9%	11%	0%	22%	9%	10%	3%	1%
CS(=O)(=O)c1cccc(CNc2nc(Nc3ccc4c(c3)CCC(=O)N4)ncc2C(F)(F)F)c1	85%	0%	16%	67%	0%	2%	27%	23%	0%	20%	81%	0%	0%	0%	72%	0%	3%	93.2%	0%	0%
O=C1NC(=O)C(c2ccccc2Cl)=C1Nc1cccc(Cl)c1 [SB-342409]	0%	9%	7%	8%	0%	5%	0%	0%	5%	96.5%	0%	11%	0%	0%	21%	0%	23%	13%	0%	6%
COC(=O)Nc1nc2ccc(Oc3ccc(NC(=O)Nc4cc(C(F)(F)F)ccc4F)cc3)cc2[nH]1.Cl [GW654607]	0%	16%	21%	17%	8%	5%	0%	0%	0%	85%	0%	0%	16%	3%	61%	0%	13%	10%	73%	0%
COc1cccc(-c2nc(-c3ccccc3)[nH]c2-c2ccncc2)c1 [SB-610250]	0%	63%	19%	9%	40%	0%	31%	0%	1%	6%	0%	0%	21%	0%	25%	0%	0%	9%	5%	0%
O=C(Nc1n[nH]c2cc(-c3cccs3)ccc12)C1CC1 [SB-731284]	39%	13%	61%	13%	0%	37%	18%	0%	0%	0%	13%	42%	0%	1%	44%	23%	52%	4%	0%	15%
Cl.N#CCc1ccc(Nc2nccc(Nc3ccc(Oc4ccccc4)cc3)n2)cc1 [GW639905]	0%	0%	0%	13%	0%	90.1%	0%	0%	0%	0%	96.6%	2%	37%	82%	18%	0%	0%	79%	0%	65%
O=C(Nc1n[nH]c2nc(-c3ccccc3O)ccc12)C1CC1 [SB-711880]	51%	28%	26%	0%	31%	8%	30%	58%	0%	49%	0%	0%	0%	0%	0%	0%	23%	15%	0%	57%
